SW480 rerep = inducers of DNA re-replication in SW480 colon cancer cells. hit rate 1.8% among 340,000. Potency, µM (top dose mostly 46.1 µM), for the others: at the highest dose re-replication activation, actives largely listed as activators. SW480 DNA re-replication, Hoechst DNA content imaging, 48 h; also: potency is read from the fitted curve at half-maximal effect; % of control where 0% means no effect; nearly all actives have a fitted effect of over 55% in size
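Hoechst fluorescence of nuclei (405 nm excitation, 500-530 nm emission) measured by plate-scanning imager after 48 hr compound exposure at 37 C; re-replication scored as increased number of nuclei with elevated intensity.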
IL-1B inflam inh = inhibitors of inflammasome signaling (IL-1 beta secretion) | hit rate 4.7% among 360,000 | AID 743279 | THP-1 LPS/ATP IL-1B secretion, AlphaLISA, 16 h; active compounds read low | activity change, % at 57.5 µM; in the data active = activity change below about -50%; inconclusive = mostly about -30% to -49%; also: % is scaled to controls: 0 for no effect and ±100 for the full control effect
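Secreted IL-1B measured by AlphaLISA bead assay after 16 h compound exposure of THP-1 cells; compounds (final up to 57.5 uM) added 1 h before LPS (250 ng/mL) and ATP (1.25 mM) stimulation; lower signal means less secretion.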
MCF10A rereplic = inducers of DNA re-replication in MCF 10A breast cells; hit rate 2.9% among 350,000; MCF 10A DNA re-replication, Hoechst nuclear intensity, 48 h; Potency, µM (top dose mostly 46.1 µM), for inactives: top-dose activity, positive = re-replication, actives largely listed as activators; also: potency is read from the fitted curve at half-maximal effect; % of control where 0% means no effect; nearly all actives have a fitted effect of over 50% in size
Vif-A3F inh = inhibitors of Vif-A3F interaction | Potency, µM (highest dose often 46.1 µM), for inactives: top-dose activity, negative = active | AID 602313 | hit rate 0.2% among 390,000 | HeLa A3F-eYFP + Vif (tagged APOBEC3F with the HIV-1 protein that degrades it), YFP fluorescence increase; also: potency is read from the fitted curve at half-maximal effect; % of control where 0% means no effect; nearly all actives have a fitted effect of over 65% in size
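Fluorescence increase (Ex 488/Em 500-530) after overnight compound treatment at 37 deg C flags inhibition of Vif-driven A3F-eYFP loss in stable HeLa A3F-eYFP/Vif cells seeded overnight beforehand.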
Giardia killer = Giardia lamblia killing; hit rate 0.15% among 340,000; AID 540267; activity change, % at 7.66 µM, hits read low; Giardia lamblia trophozoite viability; in the data active = activity change below about -80%; inconclusive = between about -30% and that limit;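 also: parasites exposed to compound for two days anaerobically before the ATP read; % is scaled to controls: 0 for no effect and ±100 for the full control effect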
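Giardia trophozoites, 100 cells per well, were exposed to compounds for 48 hrs at 37 deg C under anaerobic conditions; viability was then read as ATP content by bioluminescence after 15-30 min at room temperature.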
Vif-APOBEC3G blk = inhibitors of Vif-APOBEC3G interaction; Potency, µM (titrated, usually from 46.1 µM), for the others: at the highest dose activity, negative = active, usual class: inhibitors; HeLa A3G-eYFP + Vif (tagged APOBEC3G with the HIV-1 protein that degrades it), YFP fluorescence, overnight; hit rate 0.076% among 410,000; also: potency is read from the fitted curve at half-maximal effect; % is scaled to controls: 0 for no effect and ±100 for the full control effect; nearly all actives have a fitted effect of over 60% in size
Target sequence (Q9HC16 whole entry, looked up): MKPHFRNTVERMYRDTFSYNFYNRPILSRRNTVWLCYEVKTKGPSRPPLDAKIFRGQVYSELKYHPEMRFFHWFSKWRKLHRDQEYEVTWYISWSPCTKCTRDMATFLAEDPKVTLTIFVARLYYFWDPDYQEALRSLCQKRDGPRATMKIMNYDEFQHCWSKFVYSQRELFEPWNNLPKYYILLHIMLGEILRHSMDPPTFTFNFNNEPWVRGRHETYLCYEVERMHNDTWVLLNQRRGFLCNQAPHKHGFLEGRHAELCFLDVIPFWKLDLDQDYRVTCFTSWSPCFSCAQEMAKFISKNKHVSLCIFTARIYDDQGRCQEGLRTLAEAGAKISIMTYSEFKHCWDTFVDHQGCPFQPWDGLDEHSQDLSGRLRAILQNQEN
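Read-out is eYFP fluorescence (Ex 488/Em 500-530) from Vif-expressing HeLa A3G-eYFP cells; more signal means A3G escaped Vif-mediated degradation. Cells plated overnight, compound pinned in, incubated overnight at 37 deg C.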
An asterisk follows results filed as active; ? = inconclusive; . = not tested or not shown; [ ] = dose if it differs, or a comment. Only some compounds are listed: those with a hit (about 6.9% of all), similar ones and a draw of the others. Unless noted, calls follow the shape of the dose curve; as a rule, active = well fitted curve in the direction sought with a large enough effect; inconclusive = small, poorly fitted or top-dose-only effect, or another doubt; inactive = no such curve, though single readings can be large; an effect the other way counts as inactive or inconclusive.

SMILES | SW480 rerep | IL-1B inflam inh | MCF10A rereplic | Vif-A3F inh | Giardia killer | Vif-APOBEC3G blk
Cc1ccc(-n2cc(CNCCCn3cccn3)c(-c3cccc(C)c3)n2)cc1 | 11.0% | -99.2* | ? | 4.0% | 11.1 | -12.0%
Cc1ccc(S(=O)(=O)Nc2nc3ccc(N)cc3s2)cc1 | -7.2% | 0.8 | -3.7% | 10.1% | -2.5 | -3.7%
COc1ccc(CC(=O)Oc2ccc(F)cc2)cc1 | 6.4% | 14.3 | 0.651µM* | 5.9% | 19.8 | -0.8%
CC1(c2ccc(OCC(N)=O)cc2)NC(=O)NC1=O (centres undefined) | -11.3% | 23.5 | -31.2% | 3.5% | -7.3 | 1.3%
CCOc1ccccc1N(C)C(=O)c1sc2nc3n(c(=O)c2c1C)CCCC3 | . | . | . | 3.1% | . | -25.5%
O=C1OC(Nc2ccc(F)c([N+](=O)[O-])c2)c2ccccc21 (centres undefined) | -8.4% | -2.6 | -0.2% | 17.2% | -11.4 | 0.0%
COc1cccc(CNC(=O)CNS(=O)(=O)c2ccc(Br)s2)c1 | -13.7% | -52.5* | -3.1% | 0.3% | 11.7 | 0.7%
COc1cc2c(C#N)c(N3CCOCC3)nc(N)c2c(N)n1 | -2.0% | -54.0* | ? | -6.0% | -24.6 | -0.1%
COc1cccc(C(=O)/C=C/c2ccc(N3CCCCC3)c([N+](=O)[O-])c2)c1 | ? | -95.8* | ? | -7.2% | 26.6 | -14.1%
COc1ccc(N(CC(=O)Nc2ccccc2C(F)(F)F)C2=NC3CS(=O)(=O)CC3S2)cc1 (centres undefined) | 0.6% | -59.6* | -5.7% | -0.8% | 2.9 | 0.2%
Fc1ccc(Br)cc1C1C=C(c2ccc(Br)s2)Nc2ncnn21 (centres undefined) | 0.581µM* | -11.1 | ? | 22.4µM* | 9.8 | ?
O=C(Cc1ccccc1)NCC(=O)OCC(=O)c1cccc2ccccc12 | . | . | . | . | 6.4 | -2.8%
O=C(NC1CCCCC1)c1ccc(Cn2c(SCc3cccc(F)c3)nc3cccnc32)cc1 | . | . | . | 1.0% | . | 1.4%
Cn1c(SCC(=O)NC2CCCCC2)nnc1-c1ccccc1F | 9.2µM* | -2.3 | -20.3% | -15.8% | -11.0 | -0.3%
O=S(=O)(Nc1cc(Sc2cccc3cccnc23)c(O)c2ccccc12)c1ccccc1 | 8.2µM* | . | 23.1µM* | . | . | .
C=CCOC(/C=C/c1ccccc1)CC (centres undefined) | . | . | . | . | 3.8 | 0.4%
COc1ccc(CCC(C)NCCc2ccc(Cl)cc2Cl)cc1 (centres undefined) | ? | -51.3* | 19.1% | -29.2% | 17.0 | -9.3%
C/C(CC(=O)Nc1c(Cl)cccc1C(F)(F)F)=N\NC(=O)c1cnccn1 | 1.0% | -1.5 | 16.6% | -3.8% | 29.0 | -2.6%
Cc1c(CCOC(=O)c2ccc([N+](=O)[O-])cc2)sc[n+]1CC(=O)c1ccccc1 | -4.9% | -22.3 | -1.8% | -8.6% | 10.8 | 1.5%
COc1ccc(NC(=O)CSc2nc(-c3cccs3)cc(C(F)(F)F)c2C#N)cc1 | . | . | . | ? | . | -8.9%
CC(C)c1nnc(NC(=O)c2nc(S(=O)(=O)Cc3ccccc3F)ncc2Cl)s1 | 12.5% | -95.4* | 0.731µM* | 4.5% | ? | ?
CCCn1c(N)[n+](CC(=O)c2ccco2)c2ccccc21 | -3.5% | -58.6* | 0.2% | -13.5% | -16.7 | -4.9%
Cc1nn(-c2ccccc2)c2nc(-c3ccccc3)cc(C(=O)N3CCOCC3)c12 | 5.8% | -73.6* | 23.5% | -2.1% | -1.1 | 0.7%
CSc1nc(N)c(C(=O)Nc2ccc([N+](=O)[O-])cc2)s1 | -1.9% | -74.6* | 0.5% | -0.7% | 26.4 | 0.0%
C[C@]12CCC(=O)C=C1CC[C@@H]1[C@@H]2[C@@H](O)C[C@@]2(C)[C@H]1CC[C@]2(O)C(=O)COP(=O)(O)O | -0.6% | . | -3.6% | . | . | .
SMILES | SW480 rerep | IL-1B inflam inh | MCF10A rereplic | Vif-A3F inh | Giardia killer | Vif-APOBEC3G blk
O=C(Nc1ccccc1)c1cnc(N2CCCCC2)c2ccccc12 | . | . | . | 1.7% | . | 0.6%
CCC(C)Sc1ccc(-c2nc3ccc(C)cn3c2NCc2ccccc2)cc1 (centres undefined) | 22.8% | ? | ? | -1.9% | 3.2 | 3.1%
O=C(OC(C(=O)NCC1CCCO1)c1ccccn1)c1cccs1 (centres undefined) | -17.7% | -55.7* | 1.8% | -2.0% | 5.4 | 1.6%
COc1ccc(C2NC(=O)Cc3cc(OC)c(OC)cc32)cc1OC (centres undefined) | 0.5% | 0.0 | -0.1% | 8.7% | 4.3 | 1.8%
N/C(=N\OC(=O)/C=C/c1ccccc1Cl)c1ccncc1 | -3.7% | -56.3* | -1.9% | 20.7% | 7.7 | 0.7%
CCCCCc1ccc(-c2cn(Cc3ccc4c(c3)C(=O)c3ccccc3C4=O)nn2)cc1 | . | . | . | . | . | 0.1%
Cc1ccc(-c2csc(NC(=O)C3CC(=O)N(Cc4ccco4)C3)n2)cc1 (centres undefined) | 14.5% | -64.7* | 2.5% | -11.5% | 14.3 | 2.4%
CC1CCN(c2oc(-c3ccccc3Cl)nc2C#N)CC1 | -1.7% | -52.1* | 18.2% | -0.5% | -0.7 | -1.0%
CCOC(=O)c1c(N)n(C2CC(C)(C)NC(C)(C)C2)c2nc3ccccc3nc12 | 5.7% | -65.1* | ? | 2.1% | 2.8 | -1.2%
CCc1ccc(NC2=CC(=O)C(=O)c3ccccc32)cc1 | 7.31µM* | -86.9* | 9.2µM* | 4.5% | -5.6 | -9.9%
C=CCn1c(SCC(=O)c2cc(C)n(C(C)COC)c2C)nc2sc(C)c(C)c2c1=O (centres undefined) | ? | -1.5 | 18.4µM* | 7.5% | -12.1 | -2.5%
Cc1ccccc1-n1c(SCc2cc(=O)n3ccccc3n2)nc2[nH]ncc2c1=O | -11.6% | -0.2 | ? | -6.8% | -6.9 | -8.6%
COC(=O)c1ccc(NC(=O)NCCn2nnc3cc(S(=O)(=O)N(C)C)ccc32)cc1 | . | . | . | -3.1% | . | -1.7%
CC(C)(C)c1ccc(/C=C/C(=O)Nc2ccncc2)cc1 | ? | ? | ? | -2.6% | 9.4 | -4.9%
COc1cccc2cc(-c3nc(-c4ccccc4)c(C)s3)c(=O)oc12 | . | . | . | . | 12.1 | -4.6%
Cc1ccc(-c2csc3ncnc(N4CCN(c5ccccc5O)CC4)c23)cc1 | 18.4% | -61.3* | ? | -0.6% | ? | -5.3%
COc1ccccc1C(CCNCc1ccc(N(C)C)cc1)c1ccc(OC(C)C)cc1 (centres undefined) | ? | -100.7* | 16.8% | 4.4% | 9.8 | -15.8%
C[C@H](CO)N1C[C@H](C)[C@@H](CN(C)Cc2ccc(Cl)c(Cl)c2)Oc2c(NS(=O)(=O)c3ccc(F)cc3)cccc2C1=O | -1.7% | -82.2* | 8.2% | 2.8% | 8.7 | 0.5%
COc1cc(Cl)c(C)cc1NC(=O)CCc1c(C)nc2c3cccnc3nn2c1C | . | . | . | 4.2% | . | -2.5%
O=C(CCSCc1cccc(Cl)c1)NCc1ccc(F)cc1Cl | . | . | . | 1.0% | . | 5.7%
COc1ccc2c(c1)c1c(c(=O)n(Cc3ccccc3)c(=O)n1CC(=O)NCc1ccccc1)n2C | . | . | . | -1.3% | . | -1.4%

Screening data deposited in PubChem by National Center for Advancing Translational Sciences (NCATS).
